According to article PMC12864922, “TDP-43 directly inhibits mRNA accumulation in neurites through modulation of mRNA stability”:
Whole data set: some 9,900 sequences, median “r (bound/input frequency ratio)” near 0.7, cut for the highest 2% near 6.5. The sample holds the highest values, similar sequences and a random draw of the others, so the mix is not that of the screen.

B1: ENSMUSG00000029636.13|Wasf3 (ssRNA)
RNA: GGGAGUUCUACAGUCCGACGAUCGCUUCGAUAUCCGCAUGCUAGUUUGAUGAGAAUGACUGGUCUGACUGAGGCACAAGGGCCAGGCGACCAGUGGACAGCCAGGGCCCCAUAUGCAAGUGUGUUAGGAGCUCCUGUGCUCUCUGCACCCUCACAGUGGUAUUUCCCUGUAGCUUUAGUCCCUUUUGUAUUAACAGUGUGAUUUGCUUCUGCACAUCCUUCUGGAUUUGUUGAGUAUUUACUGUGUAAUACUUAAGUGCCACAGAACACAGCACACCGUGCUGCACACCAGGAAACUCGCAGUCUCUUGCGGUCGCACUAGUGUGGAAUUCUCGGGUGUCAAGG
B2: ENSMUSG00000061578.1299|Ksr2 (ssRNA)
RNA: GGGAGUUCUACAGUCCGACGAUCGCUUCGAUAUCCGCAUGCUACGUGUUGCUGGGUCCCAGGGGAUUGGCUGUAGUUAAUUAAAAGCACCUGUCUCUGUCAUCUCUGCACCCAACUGAAUCUCCCACCCUCAAGUGUACCUCUCAGGAUAUCCCCAGGCACACGAAGAUGGAAUGGAAAGCCAGUGGGUAUCUCCCACCCACUUAGAUGCUGAUGGCCUGGGACUAUAAACAGGGACAGUUGGGUCUCCUAAGGAAUAGCUUCCAGGUCCAGGAUGCUGGCAUCUCCCAGAGAGAACUCCAUCCUCUUGCGGUCGCACUAGUGUGGAAUUCUCGGGUGUCAAGG
B3: ENSMUSG00000090935.112|Synj2bp (ssRNA)
RNA: GGGAGUUCUACAGUCCGACGAUCGCUUCGAUAUCCGCAUGCUAGUUCCUGUAGCUAUGGUGCUGCUACCAGUGUUUGCCCUCACCAUGGUAGCAGUUUGGGCCUUCGUGAGAUACCGAAAGCAGCUUUGAAAUGCUUGCUGUCUUCCAGUGUGUCCAAUGAACUCUCUCUCUCACUCACCAUCUCUGACAUCCUCCCAUAUUCUUUCUCCUCCACAUAGCCAAUACAAGAUUUAAAGUGACUGCUUAUCACCCAAAACCCUGCUAUUCAAAAUCUCCUAUUCUAAUGGAAGAGUACAGGGGUUCUCUUGCGGUCGCACUAGUGUGGAAUUCUCGGGUGUCAAGG
B4: ENSMUSG00000034801.219|Sos2|230:238 (ssRNA)
RNA: GGGAGUUCUACAGUCCGACGAUCGCUUCGAUAUCCGCAUGCUAUCUGCUAUUUGACUAAUUUGUAAGUCUGGAACAAAAGUGUCUUAUGGCAUAAGAACCAACUGCCAUUGUCAAACCUAUUAACUGUCUUUAAUCUCGUGUUAACUGAAAUUUUUGAAAAGUUUUUCCAGAUUAGUAAUAUUUAAACAGAAAAUACUUUAAAAAGCUUUAUUAAAUUUUUUAAUCAGGAUAAAGCUUUGCCAUUUGGAUACUAUCAUUCAAAGUGAUCAAGCAUACAUACUUAUGCUGAUAGUGCAGUAGCACUCUUGCGGUCGCACUAGUGUGGAAUUCUCGGGUGUCAAGG
B5: ENSMUSG00000028439.106|Fam219a|156:160 (ssRNA)
RNA: GGGAGUUCUACAGUCCGACGAUCGCUUCGAUAUCCGCAUGCUACCCUCAUCUCCAGAUGGGAAGCCUGGCAGCGCUGUCCAAAGGGAUACUGUCUCUCCAUUAGAUAACUCCUUCCACUGUCUCCCUCCCCCGCUUUCUUACUUUCUGAGGGUUGGGAAGGUAAGAUGGGCCUUAGAGAGAAGCCAGGUUUGGGGAUGCAUACACCUGUUCUCACCGGUCUCUAACCAGUGCAUCUGUCUCUCUGCCUCAUCCCCACACCGCCCUGCCACCCCCAGUCUUCUGUCUAUUGGUUCCAGGCUGGACUCUUGCGGUCGCACUAGUGUGGAAUUCUCGGGUGUCAAGG
B6: ENSMUSG00000061578.55|Ksr2 (ssRNA)
RNA: GGGAGUUCUACAGUCCGACGAUCGCUUCGAUAUCCGCAUGCUACACGCUGGACCAGUGUGUGCGCAUGUGUCUACACAUGGACAGGGCCAACUGCUAUCCUUCUGCCUGGACGAGCCAGCUGUGGAGUGUCCCAGCUGUGCUAUCCUGGAACACAGAACCAGGAUGGAACCAGAAACAAUACACCUGCUCCGUUGUCAAGGCUUCUAGGCCAAGGUCAGGGUAGGGAGGUGGGGUGGGUUAAACUUGCAAACAUCUGAUUUUAGAGGUCCCAUUCCAAGAUGGAAGUCACCGGUUGCCGCUGACUCUUGCGGUCGCACUAGUGUGGAAUUCUCGGGUGUCAAGG
B7: ENSMUSG00000031028.274|Tub (ssRNA)
RNA: GGGAGUUCUACAGUCCGACGAUCGCUUCGAUAUCCGCAUGCUAAAAAAGUAGAGUCAUGUAGAGUCAUGCUUUGAAUAUGUGGGUCAUGCUUUAGAUAUGAAGAGGCUAUGCAGGUAAGGAGGCUGGAUUGAUGUAAAUGGAAGUAGUACUUUAAGAAAGCUCUAGAUUUCCCAGGUUGGACACUCGACGAAAGGCACACCUGCUGCAGCAGGUUCUGACACACCUGAGCCAUACAUUGCCAUCAGAGAACCCUCAGCGAGGUAGCCUUUGUUUACAGUCUAGUUUCUAGAGGGCAGUAGGACCUCUUGCGGUCGCACUAGUGUGGAAUUCUCGGGUGUCAAGG
B8: ENSMUSG00000031028.129|Tub|126:130;202:207 (ssRNA)
RNA: GGGAGUUCUACAGUCCGACGAUCGCUUCGAUAUCCGCAUGCUACCAAAUAUCUGAGUGGAUGGGGAUGAUAGGAGUCAUCCAGUAGACUCCCUACAUCAGGGCUCUCAGCAGCCCCAGCACAACACCUAUGACACACACACAGGAUCUAGGUCACCAUUCAAGUAAUGCAUACCUUCAGGAAGAAUGUCCUCUCUGGGAAGACUCAGCUCCCAUUAUUGCCAGCAUGCCAUGAUCAGUGAGGGCACACACCCAUGCUUAGGGGGAUGGCGCAGGGUGAGGGGAGCAGAGGAUAUUUUAGGGCCCUCUUGCGGUCGCACUAGUGUGGAAUUCUCGGGUGUCAAGG
B9: ENSMUSG00000004113.208|Cacna1b|46:50;236:240 (ssRNA)
RNA: GGGAGUUCUACAGUCCGACGAUCGCUUCGAUAUCCGCAUGCUACAUCGGGUGGAUUGGGUGGGAGCUGCUCAGAGCAGCACGGGGGCUACACACUUAGGGACAUUGACAGUGUCCAUCAGCAUGUCAGAGAAGCAGCUGUAGUGCCCGUGUUUCUCCCUGAGUCAUGGGUUCUGAAGAAGCCAGAGCGGCACAAUGCGUGCUUGCAUGAGGCACUUUCAGCCUUUUUAAAUCUGACUCUCAGGGAUGGGAUGCCUGCCAAGUAGGGUGUAAUCUCUGUACACAUUUUAAAACAACAACAACAACUCUUGCGGUCGCACUAGUGUGGAAUUCUCGGGUGUCAAGG
B10: ENSMUSG00000022095.101|Fam160b2 (ssRNA)
RNA: GGGAGUUCUACAGUCCGACGAUCGCUUCGAUAUCCGCAUGCUAUGCUCUACCCUCCUGGAGGCUGUUGCAAAAUUCCCAACUGCCUCCUGGCAGAGGCCCAAAGUAUGCUCUGCGCCCAGGCGGGGGCAGCUGCUAACAAGAGCCCUGGCGCAGCUGCAGCCAGGGCAGGCGAGAGCCUUGGAGCUGGGUGCCAGGCUCCAGCUCCAGCUCCAGCUGGUUCCUCUCUGGCGCCUUCUGAACCCGUCUCAGCAAGUCCGAAACACCUGGGCAGAGAGGUCAUUGACCAGGGAUGGGGGCCCUUGCUCUUGCGGUCGCACUAGUGUGGAAUUCUCGGGUGUCAAGG
B11: ENSMUSG00000028439.160|Fam219a (ssRNA)
RNA: GGGAGUUCUACAGUCCGACGAUCGCUUCGAUAUCCGCAUGCUACCAGGCUUCCAGAAAGGCUCUUCAAGAGCAAGCUUAAGGAAAUACAGUGAGCCAAGUGGCUGUAUGAUAUGGUAUGGUAUGGUAUGGUAUGGUAUGGUAUGGUAUGCACAUGUGUGUGCAUGUGUGUGUGCCUGUGUGUGUGCGUGUGCGUGUGUGUAUGUGUGUGCGUGUGUGUGUGUGUGUGUUGUACCCGAGUGUGUGUUGAGCCUAUCUGUCCAGGGAACCAGAUUGGUGUCCGAGAUGAGGAAAUGGCUGUGGCCCUCUUGCGGUCGCACUAGUGUGGAAUUCUCGGGUGUCAAGG
B12: ENSMUSG00000028439.161|Fam219a (ssRNA)
RNA: GGGAGUUCUACAGUCCGACGAUCGCUUCGAUAUCCGCAUGCUAUUCCAGAAAGGCUCUUCAAGAGCAAGCUUAAGGAAAUACAGUGAGCCAAGUGGCUGUAUGAUAUGGUAUGGUAUGGUAUGGUAUGGUAUGGUAUGGUAUGCACAUGUGUGUGCAUGUGUGUGUGCCUGUGUGUGUGCGUGUGCGUGUGUGUAUGUGUGUGCGUGUGUGUGUGUGUGUGUUGUACCCGAGUGUGUGUUGAGCCUAUCUGUCCAGGGAACCAGAUUGGUGUCCGAGAUGAGGAAAUGGCUGUGGCCUGGGAACUCUUGCGGUCGCACUAGUGUGGAAUUCUCGGGUGUCAAGG
B13: ENSMUSG00000028439.159|Fam219a (ssRNA)
RNA: GGGAGUUCUACAGUCCGACGAUCGCUUCGAUAUCCGCAUGCUACAGGAGCCAGGCUUCCAGAAAGGCUCUUCAAGAGCAAGCUUAAGGAAAUACAGUGAGCCAAGUGGCUGUAUGAUAUGGUAUGGUAUGGUAUGGUAUGGUAUGGUAUGGUAUGCACAUGUGUGUGCAUGUGUGUGUGCCUGUGUGUGUGCGUGUGCGUGUGUGUAUGUGUGUGCGUGUGUGUGUGUGUGUGUUGUACCCGAGUGUGUGUUGAGCCUAUCUGUCCAGGGAACCAGAUUGGUGUCCGAGAUGAGGAAAUGGCUCUCUUGCGGUCGCACUAGUGUGGAAUUCUCGGGUGUCAAGG
B14: ENSMUSG00000028439.158|Fam219a (ssRNA)
RNA: GGGAGUUCUACAGUCCGACGAUCGCUUCGAUAUCCGCAUGCUAAAAGUCCAGGAGCCAGGCUUCCAGAAAGGCUCUUCAAGAGCAAGCUUAAGGAAAUACAGUGAGCCAAGUGGCUGUAUGAUAUGGUAUGGUAUGGUAUGGUAUGGUAUGGUAUGGUAUGCACAUGUGUGUGCAUGUGUGUGUGCCUGUGUGUGUGCGUGUGCGUGUGUGUAUGUGUGUGCGUGUGUGUGUGUGUGUGUUGUACCCGAGUGUGUGUUGAGCCUAUCUGUCCAGGGAACCAGAUUGGUGUCCGAGAUGAGGAACUCUUGCGGUCGCACUAGUGUGGAAUUCUCGGGUGUCAAGG
B15: ENSMUSG00000028439.162|Fam219a (ssRNA)
RNA: GGGAGUUCUACAGUCCGACGAUCGCUUCGAUAUCCGCAUGCUAAAAGGCUCUUCAAGAGCAAGCUUAAGGAAAUACAGUGAGCCAAGUGGCUGUAUGAUAUGGUAUGGUAUGGUAUGGUAUGGUAUGGUAUGGUAUGCACAUGUGUGUGCAUGUGUGUGUGCCUGUGUGUGUGCGUGUGCGUGUGUGUAUGUGUGUGCGUGUGUGUGUGUGUGUGUUGUACCCGAGUGUGUGUUGAGCCUAUCUGUCCAGGGAACCAGAUUGGUGUCCGAGAUGAGGAAAUGGCUGUGGCCUGGGAAAUCAGUCUCUUGCGGUCGCACUAGUGUGGAAUUCUCGGGUGUCAAGG

The binders below were run against TDP-43 (Homo sapiens, UniProt Q13148 1-414) (assay: RNA Bind-n-Seq with designed 260-mer pool; 25 mM Tris-HCl, 150 mM KCl, 3 mM MgCl2, BSA (printed 500 mg/mL), 20 units/mL SUPERase IN; pH not stated; 500 nM RNA pool, 1 h, 4 C; TDP-43 5, 50, 500 nM; high values mean tight binding). Conditions: protein: recombinant; tags: SBP (GST cleaved off with PreScission; pGEX-GST-SBP).
Sequence of TDP-43 (Q13148 whole entry): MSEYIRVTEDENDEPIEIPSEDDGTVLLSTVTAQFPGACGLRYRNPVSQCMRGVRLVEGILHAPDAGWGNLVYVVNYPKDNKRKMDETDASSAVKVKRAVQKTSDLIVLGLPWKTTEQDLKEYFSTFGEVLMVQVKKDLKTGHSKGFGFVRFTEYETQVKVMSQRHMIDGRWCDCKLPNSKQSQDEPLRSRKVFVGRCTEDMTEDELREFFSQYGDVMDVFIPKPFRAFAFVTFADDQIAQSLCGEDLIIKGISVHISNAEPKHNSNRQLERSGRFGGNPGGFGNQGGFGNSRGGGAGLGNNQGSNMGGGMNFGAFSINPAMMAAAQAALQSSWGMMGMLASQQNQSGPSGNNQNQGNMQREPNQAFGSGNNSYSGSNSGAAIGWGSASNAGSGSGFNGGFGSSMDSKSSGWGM
How it was run: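 Streptavidin beads captured recombinant SBP-tagged TDP-43 at 5, 50 or 500 nM, and the beads were incubated for 1 h at 4 °C with 500 nM of an in vitro-transcribed pool of 260-nt 3′ UTR oligos in 25 mM Tris-HCl, 150 mM KCl, 3 mM MgCl2, BSA and SUPERase IN. After washing, bound RNA was eluted with biotin, reverse transcribed, PCR-amplified and sequenced. Binding is reported as R, the mapped-read-normalized abundance of each oligo in the bound sample divided by its abundance in the input. Two independent protein batches served as duplicates.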

Row | Binder | binding signal
1 | B1 | 0.391 R (bound/input frequency ratio)
2 | B2 | 0.299 R (bound/input frequency ratio)
3 | B3 | 2.02 R (bound/input frequency ratio)
4 | B4 | 0.0202 R (bound/input frequency ratio)
5 | B5 | 0.353 R (bound/input frequency ratio)
6 | B6 | 0.378 R (bound/input frequency ratio)
7 | B7 | 0.687 R (bound/input frequency ratio)
8 | B8 | 0.668 R (bound/input frequency ratio)
9 | B9 | 0.881 R (bound/input frequency ratio)
10 | B10 | 0.743 R (bound/input frequency ratio)
11 | B11 | 6.51 R (bound/input frequency ratio)
12 | B12 | 8.09 R (bound/input frequency ratio)
13 | B13 | 7.39 R (bound/input frequency ratio)
14 | B14 | 6.13 R (bound/input frequency ratio)
15 | B15 | 8.11 R (bound/input frequency ratio)
